In PubChem BioAssay (NCATS):
Results filed as inconclusive are left out. Where a call stands in place of a potency, no number is given. Calls of active or inactive are those of the source. Unless noted, the call rests on the fitted dose curve; in most records, active means well fitted curve in the direction sought with a large enough effect; inconclusive means small, poorly fitted or top-dose-only effect, or another doubt; inactive means no such curve, though single readings can be large; an effect the other way counts as inactive or inconclusive.

Experiments:
[1] = target: Cytochrome P450 3A4 (Homo sapiens) (UniProt P08684); experiment: qHTS Assay for Activators of Cytochrome P450 3A4 (AID 885); further: nearly all actives have a fitted effect of over 65% in size
Sequence of Cytochrome P450 3A4 (Homo sapiens) (P08684 whole entry, looked up): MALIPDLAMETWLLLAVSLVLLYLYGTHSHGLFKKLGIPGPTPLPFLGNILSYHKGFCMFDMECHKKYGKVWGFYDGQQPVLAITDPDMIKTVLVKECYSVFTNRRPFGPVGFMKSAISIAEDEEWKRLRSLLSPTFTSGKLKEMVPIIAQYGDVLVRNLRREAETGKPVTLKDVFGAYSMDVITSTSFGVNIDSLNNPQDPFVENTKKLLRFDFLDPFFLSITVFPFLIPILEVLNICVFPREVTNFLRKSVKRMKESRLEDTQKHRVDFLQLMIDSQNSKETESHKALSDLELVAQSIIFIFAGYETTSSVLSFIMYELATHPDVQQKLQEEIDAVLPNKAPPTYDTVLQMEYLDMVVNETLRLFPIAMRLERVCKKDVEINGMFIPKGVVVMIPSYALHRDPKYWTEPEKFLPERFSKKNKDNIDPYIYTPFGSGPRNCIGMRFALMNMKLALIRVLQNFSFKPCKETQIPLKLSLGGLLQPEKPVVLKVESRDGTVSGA
How it was run: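 Using 20nM recombinant human CYP3A4 in potassium phosphate (200mM), substrate Luciferin-PPXE at 25uM, luminescent luciferin detection followed a 60-min RT NADPH reaction; data scaled to 57 uM ketoconazole.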

[2] = Confirmation and Secondary Assay for Modulators of Hemoglobin Beta Chain Splicing at IVS2 654 locus (AID 910);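 further: HeLa cells stably carrying EGFP split by mutant beta-globin IVS2-654 intron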
How it was run: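 HeLa cells stably expressing EGFP interrupted by β-globin IVS2-654 intron, seeded overnight in Opti-MEM/2% FCS, then treated 2 days at 37 °C. Restored splicing read as total peak GFP intensity per well by laser scanning cytometry (488 nm excitation, 500–520 nm emission); 500 nM antisense PNA as control.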

[3] = Confirmation and Secondary Assay for Modulators of Hemoglobin Beta Chain Splicing at IVS2 705 locus (AID 930);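 further: HeLa cells stably expressing the EGFP-705 splicing reporter; GFP fluorescence per well restored by corrected splicing of the IVS2-705 intron in EGFP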
How it was run: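 Assay measures total GFP intensity per well in HeLa EGFP-705 cells after 2 days with compound; mis-splicing normally truncates EGFP, so fluorescence indicates corrected splicing.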

[4] = S16 Schwann cell PMP22 intronic element beta-lactamase assay (AID 624044; calls by dose curve; further: nearly all actives have a fitted effect of over 15% in size)
How it was run: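 Beta-lactamase reporter under a PMP22 intronic regulatory element in stable S16 rat Schwann cells; 24 h compound exposure. 460 nm blue signal normalized between DMSO (0%) and potassium clavulanate, with 535 nm FRET tracking viability; curves classed by r2 and response.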

[5] = tested on: 7G8; experiment: qHTS profiling for inhibitors of Plasmodium falciparum proliferation (AID 504749); further: nearly all actives have a fitted effect of over 60% in size; settings: P. falciparum in erythrocytes, SYBR Green DNA, 72 h; series mostly up to 12.8 µM
How it was run: (§1)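 SYBR Green fluorescence (ex 485 nm, em 535 nm) reports parasite DNA after 72 h compound exposure of infected red cells at 0.3% parasitemia, 2.5% hematocrit; signal normalized to 0.29 uM artemisinin and vehicle wells.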

[6] = tested on: CP215; experiment: as above; settings: P. falciparum in erythrocytes, SYBR Green DNA, 72 h; series mostly up to 12.8 µM
How it was run: as §1

[7] = tested on: DFO2036; experiment: as above; settings: P. falciparum in erythrocytes, SYBR Green DNA, 72 h; series mostly up to 12.8 µM
How it was run: as §1

[8] = tested on: DIV14; experiment: as above; settings: P. falciparum in erythrocytes, SYBR Green DNA, 72 h; series mostly up to 12.8 µM
How it was run: as §1

[9] = tested on: DIV17; experiment: as above; settings: P. falciparum in erythrocytes, SYBR Green DNA, 72 h; series mostly up to 12.8 µM
How it was run: as §1

[10] = tested on: GB4; experiment: as above; settings: P. falciparum in erythrocytes, SYBR Green DNA, 72 h; series mostly up to 12.8 µM
How it was run: as §1

[11] = tested on: ICS; experiment: as above; settings: P. falciparum in erythrocytes, SYBR Green DNA, 72 h; series mostly up to 12.8 µM
How it was run: as §1

[12] = tested on: W2; experiment: as above; settings: P. falciparum in erythrocytes, SYBR Green DNA, 72 h; series mostly up to 12.8 µM
How it was run: as §1

[13] = target: Cytochrome P450 3A4 (Homo sapiens) (UniProt P08684); experiment: qHTS Assay for Inhibitors and Substrates of Cytochrome P450 3A4 (AID 884); further: nearly all actives have a fitted effect of over 50% in size; further: potency means the concentration at half of the fitted maximal effect
How it was run: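 Luminescent readout of luciferin produced by CYP3A4 (20 nM) dealkylation of Luciferin-PPXE, 25 uM (its KM). NADPH-driven reaction ran 60 min at RT after 10 min compound preincubation; data scaled to 57 uM ketoconazole as 100% inhibition.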

[14] = target: DNA dC->dU-editing enzyme APOBEC-3G (Homo sapiens) (UniProt Q9HC16); experiment: qHTS for inhibitors of Vif-A3G interactions: Validation (AID 588379)
Sequence of DNA dC->dU-editing enzyme APOBEC-3G (Homo sapiens) (Q9HC16 whole entry, looked up): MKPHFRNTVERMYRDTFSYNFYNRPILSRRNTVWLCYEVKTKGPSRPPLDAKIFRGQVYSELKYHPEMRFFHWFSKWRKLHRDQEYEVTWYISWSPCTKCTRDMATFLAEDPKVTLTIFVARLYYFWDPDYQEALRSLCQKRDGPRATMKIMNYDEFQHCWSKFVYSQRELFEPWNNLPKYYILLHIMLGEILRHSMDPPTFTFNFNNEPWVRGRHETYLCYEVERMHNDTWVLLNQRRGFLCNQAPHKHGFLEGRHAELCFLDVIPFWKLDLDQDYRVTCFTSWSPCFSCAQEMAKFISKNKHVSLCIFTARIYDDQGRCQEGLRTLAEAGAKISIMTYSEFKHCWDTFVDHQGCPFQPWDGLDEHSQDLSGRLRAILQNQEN
How it was run: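 Yellow fluorescence (Ex 488, Em 500-530) of Vif-coexpressing HeLa A3G-eYFP cells, scanned by Acumen cytometer, reports blocked A3G degradation. Cells plated at 700/well overnight at 37 deg C before compound addition, then a further overnight compound incubation at 37 deg C.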

SMILES	Potency [1]	Potency [2]	Potency [3]	Potency [4]	Potency [5]	Potency [6]	Potency [7]	Potency [8]	Potency [9]	Potency [10]	Potency [11]	Potency [12]	Potency [13]	outcome [14]
C[C@]12C=CC(=O)C=C1CCC1C2C(O)C[C@]2(C)C1CC[C@]2(O)C(=O)CO (some centres undefined)	inactive	inactive	inactive	inactive	inactive	inactive	inactive	inactive	inactive	inactive	inactive	inactive		
CC1=C(CCC(=O)O)c2cc3nc(cc4[nH]c(cc5[nH]c(cc1n2)c(C)c5C(C)O)c(C)c4C(C)O)C(C)=C3CCC(=O)O (centres undefined)		inactive	inactive										inactive	
CC1(C)OC2CC(=O)OC[C@@]23C1CC(=O)[C@]1(C)C3CC[C@@]2(C)C(c3ccoc3)OC(=O)C3O[C@@]321 (some centres undefined)		inactive	inactive		inactive	inactive		inactive	inactive	inactive	inactive			
C[C@]1(c2ccccc2)OC(C(=O)O)=CC1=O					inactive	inactive	inactive	inactive	inactive	inactive	inactive	inactive		inactive
CN(C)CCCOC1C(C(O)CO)OC2OC(C)(C)O[C@@H]21 (some centres undefined)		inactive	inactive	inactive	inactive	inactive	inactive	inactive	inactive	inactive	inactive	inactive	inactive	
CNC1C(OC2C(O[C@@H]3C(O)C(O)[C@@H](N=C(N)N)C(O)C3N=C(N)N)OC(C)[C@@]2(O)CO)OC(CO)C(O)C1O (some centres undefined)		inactive	inactive	inactive	inactive	inactive	inactive	inactive	inactive	inactive	inactive	inactive	inactive	
C=C1C2CC[C@@]3(C)C(c4ccoc4)OC(=O)C[C@@]13OC1CC(=O)C(C)(C)C(C(O)C(=O)OC)[C@]12C (some centres undefined)	inactive	inactive	inactive										2.51 µM (active)	
CC1(C)SC2C(NC(=O)C(N)c3ccccc3)C(=O)N2C1C(=O)O (centres undefined)		inactive	inactive											
Cc1cc(=O)oc2cc(O[C@@H]3O[C@H](C(=O)O)[C@@H](O)[C@H](O)[C@H]3O)ccc12													inactive	inactive
